From PubChem BioAssay (NCI) come the findings set out here.

This is part of a sample that, as a whole, favours compounds with a hit. Of some 83,000 tested, about 20% had one in any assay.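 Interpretation: 100, growth as untreated; towards 0, rising growth inhibition; 0, no net growth; 0 to -100, cell death. Compounds scoring below 10 were considered active.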 Values without a mark were called inactive.

This experiment deals with NCI-H322M lung. Put plainly: NCI-60 one-dose screen, 48 h (100 = growth as untreated, 0 = no growth, -100 = all killed). The conditions noted are these: 10 µM unless noted.
For `CCOc1ccc(NC(=O)CSc2oc(-c3ccccc3)nc2S(=O)(=O)c2ccc(C)cc2)cc1`, the growth was 61.1%.

With `O=C(/C=C/c1cccc(Cl)c1)c1ccc(Nc2nc(Nc3ccc(F)cc3)nc(Nc3ccc(Cl)cc3)n2)cc1`, the growth was 96.6%.

As for `Cn1c(I)c(C#CCO[Si](C)(C)C(C)(C)C)c(=O)[nH]c1=O`, the growth is 95.5%.

In the case of `CC(=O)Oc1ccc(C)cc1C`, the growth was 108%.

On to `COc1cc(C2CC(c3ccc(Nc4nc(Nc5ccc(Cl)cc5)nc(Nc5ccc(Cl)cc5)n4)cc3)=NN2C(C)=O)cc(OC)c1OC` (centres undefined), for which the growth was 106%.

As to `c1cnc2c(-c3nc4ccc5[nH]ncc5c4c4c3CCCC4)c[nH]c2c1`, the growth is 21.3%.

With `COc1ccc(/C=C/C(=O)c2cc3c(N)c(C(=O)Nc4cccc5ccccc45)sc3nc2C)cc1`, the growth was 95.8%.

For `O=C1/C(=C/c2ccc([N+](=O)[O-])cc2)COc2ccc(O)cc21`, the growth is 91.9%.

`CCOCCNC1=C(Cl)C(=O)c2ccccc2C1=O`: the growth is 108%.

In the case of `CCN(CC)c1ccc(\C=N/N=C(N)/C(N)=N\N=C/c2ccc(N(CC)CC)cc2)cc1`, the growth is 105%.

Take `CSc1nc2ccccc2cc1/C=C1/C=C(c2ccccc2)NC1=O`: the growth is 93%.

Turning to `Cn1cc(-c2ccc3nc(-c4ccc(CC(=O)ONc5cc(C(C)(C)C)on5)cc4)cnc3c2)cn1`, the growth is 22.8%.

Regarding `Nc1ncnc2c1C(c1ccccc1)c1ccc3ccccc3c1O2` (centres undefined), the growth is 88%.

Take `N#Cc1nc(-c2ccc(F)cc2)oc1S(=O)(=O)N1CCOCC1`: the growth is 102%.
